Test results from ChEMBL document CHEMBL3988442, “University of Dundee, Small-Polar-MMV Screening Library” (2021).

Organism: Homo sapiens
Test: To identify inhibition of the IFN signalling (Jak-Stat) pathway via expression of an eGFP reporter gene under the control of an IFN-stimulated response element (ISRE) containing MxA promoter.
Assay type: functional
Design: scale not given: direction of the effect not stated beside the values
Details: 30 µM

Compared with Cc1cnn(CC2CCCN2CC(=O)Nc2cc(C(C)(C)C)no2)c1 (stereo not given), Cc1cnn(CC2CN(CC(=O)N(C)Cc3cccs3)CCO2)c1 (stereo not given) is higher in Percent Effect: 2.79% for the first, 11.2% for the second.

First: O=C(NCCCNc1ccccc1)c1scnc1Cl
Second: COc1ccc(C(=O)NCCCn2ccnc2)c(OC)n1
The Percent Effect of the first is higher: 24.4% for the first, 11.6% for the second.

First: Cc1noc(Cl)c1CCC(=O)N1CCc2sccc2C1
Second: Cn1nc2c(cc1=O)CN(Cc1nc(C(C)(C)C)no1)CC2
The Percent Effect of the first is higher: 25.1% for the first, 21.4% for the second.

Going from COCC1CC2(CCN(Cc3ccc(OC)cc3)CC2)CN1C(C)C (stereo not given) to Cc1cccc(CN2C(=O)CCC23CCN(Cc2cccn2C)CC3)n1, the Percent Effect rises from -19.4% to 23.5%.

Going from CCCN1CCCn2nc(CNS(=O)(=O)c3cccc(C#N)c3)cc2C1 to CN1CCCn2c(nc(CNC(=O)c3ccsc3)cc2=O)C1, the Percent Effect falls from 9.83% to -5.79%.

Compared with CC(C)c1cc(N2CCN(c3ccc(O)cc3)CC2)n2nccc2n1, CCn1ccnc1CN1CCN(CC(O)c2ccccc2)CC1 (stereo not given) is higher in Percent Effect: 0.905% for the first, 10.2% for the second.

Going from CC(Cn1cccn1)NC(=O)Cc1cccs1 (stereo not given) to COc1ncccc1CNC(=O)c1cccc(C)n1, the Percent Effect falls from 28.8% to 18.5%.

Going from CCCC(=O)N1CCC2(CC1)CC(NC(C)=O)c1ccccc1O2 (stereo not given) to CCOC1COC2(CCN(S(=O)(=O)c3cccc(F)c3)CC2)C1 (stereo not given), the Percent Effect falls from 6.03% to -2.83%.

Going from CCN1CCN(C(=O)NCCOc2ccc3c(c2)OCO3)CC1 to CCC(O)CN1CCN(C(=O)c2sccc2OC)CC1 (stereo not given), the Percent Effect rises from -5.27% to 16.7%.

Compared with Clc1ccccc1-c1nc(CNC2CCc3ncnn3C2)cs1 (stereo not given), Nc1nc2nc(C3CCCN(C(=O)c4cscn4)C3)ccc2s1 (stereo not given) is higher in Percent Effect: -12% for the first, 25.7% for the second.

Compared with CCS(=O)(=O)c1ncc(CN(C)Cc2ccccn2)n1CCOC, COc1ccc(F)cc1C(=O)N(C)Cc1cc(C)on1 is higher in Percent Effect: 3.71% for the first, 21.1% for the second.

Going from O=C(O)c1cc(S(=O)(=O)N2CCOc3ccccc32)ccc1F to Cc1occc1C(=O)N1CC[C@@H](N2CCOCC2)[C@@H]1Cc1ccccc1, the Percent Effect rises from -4.8% to 0.411%.

Compared with COc1ccc(CNC(=O)N2CCC(Cc3cnn(C)c3)C2)cc1C (stereo not given), CCc1ccc(O)c(C(=O)NC2CCN(C(=O)OC)CC2)c1 is higher in Percent Effect: 10.9% for the first, 36.6% for the second.

First: O=C(c1ccccn1)N1Cc2nccn2CC(CN2CCOCC2)C1 (stereo not given)
Second: CO[C@@H]1CCN(C(=O)c2ccccn2)[C@H]1Cc1ccccc1
The Percent Effect of the first is lower: 4.82% for the first, 8.74% for the second.

Going from Cc1ccc(CN2CCCn3c(nc(CN4CCCC4)cc3=O)C2)s1 to CC(c1nc(C2CC2)no1)N1CCN(Cc2ccsc2)CC1 (stereo not given), the Percent Effect rises from -18.4% to 3.35%.

Going from CCc1nc(C)ncc1C(=O)N1CCCC(n2nc(C)nc2C)C1 (stereo not given) to CCCC(C)C(=O)N1CCC(n2cccc2C(=O)OC)CC1 (stereo not given), the Percent Effect rises from -15.3% to 31%.

Compared with CN(Cc1noc(C2CC2)n1)C1CCN(Cc2ccncc2)C1 (stereo not given), Fc1cccc(-c2nc(CN3CCn4c(nnc4C4CC4)C3)co2)c1 is higher in Percent Effect: 12% for the first, 19% for the second.

Going from CC(=O)N1N=C(c2ccccc2)OC1C(=O)NCCc1cccc(Cl)c1 (stereo not given) to O=C1CC(c2ccco2)c2sc(C(=O)O)c(-c3ccccc3)c2N1 (stereo not given), the Percent Effect falls from 8.59% to -0.84%.

Going from Cc1cc(CN(C)C(=O)c2ccnc(N(C)C)c2)no1 to Cc1cc(CN(C)C(=O)c2ccc(C(F)(F)F)nc2)no1, the Percent Effect falls from 9.46% to -6.24%.

First: Cc1nn(C)c(N(C)C)c1CNCCCN(C)S(C)(=O)=O
Second: CS(=O)(=O)N1CCC[C@]2(C[C@@H](Oc3ncccc3F)CO2)C1
The Percent Effect of the first is higher: 4.19% for the first, -0.297% for the second.

Biological target: T1, Tyrosyl-tRNA synthetase, putative (Trypanosoma cruzi (strain CL Brener)) (UniProt Q4DSP6)
T1 sequence (whole entry): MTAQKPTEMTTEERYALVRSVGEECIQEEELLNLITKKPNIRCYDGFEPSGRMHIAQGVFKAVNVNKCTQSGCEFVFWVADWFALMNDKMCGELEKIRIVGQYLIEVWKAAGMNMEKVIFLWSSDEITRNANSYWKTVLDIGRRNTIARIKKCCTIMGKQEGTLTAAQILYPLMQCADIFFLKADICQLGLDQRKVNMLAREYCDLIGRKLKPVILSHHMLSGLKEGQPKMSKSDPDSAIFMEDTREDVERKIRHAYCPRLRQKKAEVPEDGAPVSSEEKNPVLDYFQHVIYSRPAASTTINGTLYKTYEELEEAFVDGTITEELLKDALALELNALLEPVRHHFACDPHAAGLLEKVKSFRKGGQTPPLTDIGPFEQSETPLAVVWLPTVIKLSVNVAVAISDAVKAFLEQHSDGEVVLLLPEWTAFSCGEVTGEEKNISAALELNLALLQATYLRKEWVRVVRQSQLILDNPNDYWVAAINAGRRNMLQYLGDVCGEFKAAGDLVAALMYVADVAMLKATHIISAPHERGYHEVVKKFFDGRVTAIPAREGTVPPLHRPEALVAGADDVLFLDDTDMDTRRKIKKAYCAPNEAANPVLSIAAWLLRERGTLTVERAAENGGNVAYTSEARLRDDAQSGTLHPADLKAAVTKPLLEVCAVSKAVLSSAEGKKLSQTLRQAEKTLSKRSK
Test: Trypanosoma cruzi tyrosyl tRNA synthetase (TcYRS) _High Tyrosine SOP; also: in the data most compounds retested in dose-response had high values
Assay type: functional
Design: scale not given: direction of the effect not stated beside the values
Details: 30 µM

First: Cc1cnn(CC2CCCN2CC(=O)Nc2cc(C(C)(C)C)no2)c1 (stereo not given)
Second: Cc1cnn(CC2CN(CC(=O)N(C)Cc3cccs3)CCO2)c1 (stereo not given)
The Percent Effect of the first is higher: 7.84% for the first, 2.63% for the second.

Compared with O=C(NCCCNc1ccccc1)c1scnc1Cl, COc1ccc(C(=O)NCCCn2ccnc2)c(OC)n1 is higher in Percent Effect: 3.68% for the first, 6.76% for the second.

Compared with Cc1noc(Cl)c1CCC(=O)N1CCc2sccc2C1, Cn1nc2c(cc1=O)CN(Cc1nc(C(C)(C)C)no1)CC2 is lower in Percent Effect: 5.79% for the first, 1.58% for the second.

Compared with COCC1CC2(CCN(Cc3ccc(OC)cc3)CC2)CN1C(C)C (stereo not given), Cc1cccc(CN2C(=O)CCC23CCN(Cc2cccn2C)CC3)n1 is higher in Percent Effect: 0.526% for the first, 9.66% for the second.

First: CCCN1CCCn2nc(CNS(=O)(=O)c3cccc(C#N)c3)cc2C1
Second: CN1CCCn2c(nc(CNC(=O)c3ccsc3)cc2=O)C1
The Percent Effect of the first is higher: 6.92% for the first, 1.58% for the second.

Going from CC(C)c1cc(N2CCN(c3ccc(O)cc3)CC2)n2nccc2n1 to CCn1ccnc1CN1CCN(CC(O)c2ccccc2)CC1 (stereo not given), the Percent Effect falls from 27.1% to 1.44%.

First: CC(Cn1cccn1)NC(=O)Cc1cccs1 (stereo not given)
Second: COc1ncccc1CNC(=O)c1cccc(C)n1
The Percent Effect of the first is lower: 0.526% for the first, 6.22% for the second.

First: CCCC(=O)N1CCC2(CC1)CC(NC(C)=O)c1ccccc1O2 (stereo not given)
Second: CCOC1COC2(CCN(S(=O)(=O)c3cccc(F)c3)CC2)C1 (stereo not given)
The Percent Effect of the first is lower: -1.93% for the first, 6.84% for the second.

Compared with CCN1CCN(C(=O)NCCOc2ccc3c(c2)OCO3)CC1, CCC(O)CN1CCN(C(=O)c2sccc2OC)CC1 (stereo not given) is higher in Percent Effect: 2.94% for the first, 3.92% for the second.

First: Clc1ccccc1-c1nc(CNC2CCc3ncnn3C2)cs1 (stereo not given)
Second: Nc1nc2nc(C3CCCN(C(=O)c4cscn4)C3)ccc2s1 (stereo not given)
The Percent Effect of the first is higher: 2.39% for the first, 0% for the second.

Compared with CCS(=O)(=O)c1ncc(CN(C)Cc2ccccn2)n1CCOC, COc1ccc(F)cc1C(=O)N(C)Cc1cc(C)on1 is lower in Percent Effect: 4.79% for the first, 2.39% for the second.

First: O=C(O)c1cc(S(=O)(=O)N2CCOc3ccccc32)ccc1F
Second: Cc1occc1C(=O)N1CC[C@@H](N2CCOCC2)[C@@H]1Cc1ccccc1
The Percent Effect of the first is lower: -0.478% for the first, 8.95% for the second.

Compared with COc1ccc(CNC(=O)N2CCC(Cc3cnn(C)c3)C2)cc1C (stereo not given), CCc1ccc(O)c(C(=O)NC2CCN(C(=O)OC)CC2)c1 is higher in Percent Effect: 0.478% for the first, 5.26% for the second.

Going from O=C(c1ccccn1)N1Cc2nccn2CC(CN2CCOCC2)C1 (stereo not given) to CO[C@@H]1CCN(C(=O)c2ccccn2)[C@H]1Cc1ccccc1, the Percent Effect falls from 12.1% to 8.7%.

Compared with Cc1ccc(CN2CCCn3c(nc(CN4CCCC4)cc3=O)C2)s1, CC(c1nc(C2CC2)no1)N1CCN(Cc2ccsc2)CC1 (stereo not given) is higher in Percent Effect: 0.526% for the first, 4.31% for the second.

First: CCc1nc(C)ncc1C(=O)N1CCCC(n2nc(C)nc2C)C1 (stereo not given)
Second: CCCC(C)C(=O)N1CCC(n2cccc2C(=O)OC)CC1 (stereo not given)
The Percent Effect of the first is lower: -3.35% for the first, 2.94% for the second.

First: CN(Cc1noc(C2CC2)n1)C1CCN(Cc2ccncc2)C1 (stereo not given)
Second: Fc1cccc(-c2nc(CN3CCn4c(nnc4C4CC4)C3)co2)c1
The Percent Effect of the first is higher: 1.44% for the first, 0.526% for the second.

Compared with CC(=O)N1N=C(c2ccccc2)OC1C(=O)NCCc1cccc(Cl)c1 (stereo not given), O=C1CC(c2ccco2)c2sc(C(=O)O)c(-c3ccccc3)c2N1 (stereo not given) is higher in Percent Effect: 0% for the first, 7.98% for the second.

Going from Cc1cc(CN(C)C(=O)c2ccnc(N(C)C)c2)no1 to Cc1cc(CN(C)C(=O)c2ccc(C(F)(F)F)nc2)no1, the Percent Effect falls from 3.68% to -1.58%.

First: Cc1nn(C)c(N(C)C)c1CNCCCN(C)S(C)(=O)=O
Second: CS(=O)(=O)N1CCC[C@]2(C[C@@H](Oc3ncccc3F)CO2)C1
The Percent Effect of the first is lower: 2.39% for the first, 12.1% for the second.
